According to the antibiotic and cytotoxicity screens of Wong et al. (2023):
Out of some 39,000 compounds screened, about 1,500 (3.8%) were called active. The sample as a whole holds a higher share of actives than the screen did.

tested on: HSkMC (human skeletal muscle cells); experiment: cytotoxicity call (relative viability < 0.9); details: 10 µM

| Structure (SMILES) | cytotoxicity call |
| --- | --- |
| Oc1c(Cl)cc(Cl)cc1Sc1cc(Cl)cc(Cl)c1O | active |
| COc1cccc2c1C(=O)c1c(O)c3c(c(O)c1C2=O)C[C@@](O)(C(C)=O)C[C@@H]3O[C@H]1C[C@H](N)[C@H](O)[C@H](C)O1 | active |
| Cc1ccc(S(=O)(=O)N(C)C[C@@H]2Oc3ccc(NC(=O)CCCN(C)C)cc3CC(=O)N([C@@H](C)CO)C[C@H]2C)cc1 | inactive |
| Cc1ccc(-c2csc(-c3ccc(CN)cc3)n2)cc1 | active |
| C[C@@H]1CN([C@@H](C)CO)C(=O)c2cccc(NC(=O)Nc3ccccc3)c2O[C@H]1CN(C)Cc1ccc(-c2ccccc2)cc1 | active |
| C[C@@H]1CCCCO[C@@H](CN(C)C(=O)Nc2cccc3ccccc23)[C@H](C)CN([C@H](C)CO)C(=O)c2cc(NS(=O)(=O)c3ccc(F)cc3)ccc2O1 | active |
| CN1C(=O)c2cc(NC(=O)Cc3cccs3)ccc2OC[C@@H]2O[C@H](CC(=O)NCCCN3CCOCC3)CC[C@H]21 | inactive |
| C[C@@H]1CCCCO[C@H](CN(C)Cc2ccc3c(c2)OCO3)[C@H](C)CN([C@H](C)CO)C(=O)c2cc(NC(=O)Nc3ccccc3)ccc2O1 | inactive |
| Cc1noc(C)c1S(=O)(=O)N(C)C[C@@H]1Oc2ccc(NC(=O)Cn3cnnn3)cc2C(=O)N([C@@H](C)CO)C[C@@H]1C | inactive |
| C[C@H](CO)N1C[C@H](C)[C@@H](CN(C)C(=O)Nc2ccc(C(F)(F)F)cc2)Oc2c(NC(=O)NC3CCCCC3)cccc2C1=O | inactive |
| CNC[C@@H]1Oc2ccc(NC(=O)Cn3cnnn3)cc2CC(=O)N([C@H](C)CO)C[C@H]1C | inactive |
| C[C@@H]1CCCCO[C@@H](CN(C)C(=O)Nc2cccc3ccccc23)[C@H](C)CN([C@H](C)CO)C(=O)c2cc(NS(=O)(=O)c3cccs3)ccc2O1 | inactive |
| COc1ccccc1C#Cc1ccc2c(c1)O[C@@H](CN(C)Cc1ccncc1)[C@@H](C)CN([C@H](C)CO)S2(=O)=O | inactive |
| C[C@H]1CN([C@@H](C)CO)C(=O)c2cc(C#CCN(C)C)cnc2O[C@@H]1CN(C)C(=O)Nc1ccccc1F | inactive |
| O=C(C[C@@H]1CC[C@H]2[C@@H](COC[C@H](O)CN2C(=O)Nc2cc(Cl)cc(Cl)c2)O1)N1CCOCC1 | inactive |
| Cc1noc(C)c1NC(=O)Nc1ccc2c(c1)C(=O)N([C@@H](C)CO)C[C@@H](C)[C@H](CN(C)Cc1ccccc1)OCCCC[C@@H](C)O2 | inactive |
| C[C@H]1CN([C@@H](C)CO)S(=O)(=O)c2ccc(C#CC3CCCC3)cc2O[C@H]1CN(C)C(=O)Cc1ccncc1 | inactive |
| O=C(C[C@@H]1CC[C@H]2[C@@H](COC[C@@H](O)CN2S(=O)(=O)c2ccc(Oc3ccccc3)cc2)O1)NC1CCC1 | inactive |
| CCC(=O)Nc1ccc2c(c1)OC[C@H](C)N(C(=O)CN1CCOCC1)C[C@@H](C)[C@@H](OC)CN(C)C2=O | inactive |
| COc1ccc(NC(=O)N(C)C[C@H]2Oc3c(NC(=O)c4cnccn4)cccc3C(=O)N([C@@H](C)CO)C[C@H]2C)cc1 | inactive |
| C[C@H](CO)N1C[C@H](C)[C@H](CN(C)S(C)(=O)=O)OCCCC[C@H](C)Oc2ccc(NC(=O)CCCN(C)C)cc2C1=O | inactive |
| C[C@@H]1CN([C@H](C)CO)C(=O)Cc2cc(NC(=O)Cc3ccccc3)ccc2O[C@H]1CN(C)S(=O)(=O)c1cccs1 | inactive |

| Structure (SMILES) | cytotoxicity call |
| --- | --- |
| C[C@@H]1CN([C@@H](C)CO)C(=O)c2cccc(NC(=O)Nc3ccc(F)cc3)c2O[C@H]1CN(C)Cc1ccc(-c2ccccc2)cc1 | active |
| COc1ccc(CN(CCN(C)C)c2ncccn2)cc1.Cl | inactive |
| CO[C@@H]1CN(C)C(=O)c2cc(NC(=O)Nc3ccccc3)ccc2OC[C@@H](C)N(C(=O)CN(C)C)C[C@@H]1C | inactive |
| O=C(C[C@H]1C[C@H]2c3cc(NC(=O)Nc4ccc(C(F)(F)F)cc4)ccc3O[C@H]2[C@@H](CO)O1)NCCc1ccccc1 | inactive |
| COc1ccc(S(=O)(=O)N[C@H]2C=C[C@H](CC(=O)N3CCC(Cc4ccccc4)CC3)O[C@H]2CO)cc1 | inactive |
| C[C@@H]1CN([C@@H](C)CO)C(=O)c2cc(NC(=O)Nc3cccc4ccccc34)ccc2O[C@@H]1CN(C)C(=O)Nc1cccc2ccccc12 | active |
| C[C@@H]1CCCCO[C@@H](CN(C)Cc2ccc(Cl)c(Cl)c2)[C@@H](C)CN([C@H](C)CO)C(=O)c2cc(NC(=O)CCCN(C)C)ccc2O1 | inactive |
| Cc1ccc(S(=O)(=O)Nc2ccc3c(c2)C(=O)N([C@H](C)CO)C[C@@H](C)[C@@H](CN(C)C(=O)C2CCCCC2)OCCCC[C@H](C)O3)cc1 | inactive |
| C[C@H](CO)N1C[C@H](C)[C@H](CN(C)Cc2ccc(Oc3ccccc3)cc2)Oc2ccc(NC(=O)Cc3cn(C)c4ccccc34)cc2C1=O | active |
| COc1ccc(NC(=O)N(C)C[C@@H]2Oc3c(NC(=O)C4CC4)cccc3C(=O)N([C@@H](C)CO)C[C@@H]2C)cc1 | inactive |
| C[C@H](CO)N1C[C@H](C)[C@H](CN(C)Cc2ccccc2)OCCCC[C@H](C)Oc2ccc(NC(=O)Nc3ccc(F)cc3)cc2C1=O | inactive |
| C[C@H]1CN([C@@H](C)CO)C(=O)c2cccc(NC(=O)Nc3ccc(C(F)(F)F)cc3)c2O[C@H]1CN(C)Cc1ccc2c(c1)OCO2 | inactive |
| Cc1noc(C)c1S(=O)(=O)N(C)C[C@H]1Oc2ccc(NC(=O)Cn3cnnn3)cc2CC(=O)N([C@@H](C)CO)C[C@@H]1C | inactive |
| C[C@@H]1CCCCO[C@H](CN(C)C(=O)NC2CCCCC2)[C@H](C)CN([C@H](C)CO)C(=O)c2cc(NC(=O)Nc3ccc(F)cc3)ccc2O1 | inactive |
| C[C@@H]1CCCCO[C@H](CN(C)CC2CCCCC2)[C@@H](C)CN([C@H](C)CO)C(=O)c2cc(NC(=O)Nc3ccccc3)ccc2O1 | inactive |
| C[C@@H]1CN([C@H](C)CO)C(=O)c2cc(NC(=O)Nc3ccc4c(c3)OCO4)ccc2O[C@@H]1CN(C)Cc1ccc(C(F)(F)F)cc1 | active |
| Oc1ccc(F)c2ccccc12 | inactive |
| C[C@H]1CN([C@@H](C)CO)C(=O)c2cccc(NC(=O)Nc3ccc(C(F)(F)F)cc3)c2O[C@@H]1CN(C)Cc1ccc(Cl)c(Cl)c1 | active |
| O=C1CN(S(=O)(=O)Cc2ccccc2)C[C@@H]2[C@H](c3ccc(C#Cc4cccc(F)c4)cc3)[C@H](CO)N12 | inactive |
| C[C@H]1CN([C@@H](C)CO)C(=O)CCCn2cc(nn2)CO[C@@H]1CN(C)Cc1cccc2c1OCCCO2 | inactive |
| O=C(C[C@H]1C[C@@H]2c3cc(NS(=O)(=O)c4ccc(F)cc4)ccc3O[C@@H]2[C@H](CO)O1)NC1CCCCC1 | inactive |
| COc1ccc(S(=O)(=O)Nc2ccc3c(c2)CC(=O)N([C@H](C)CO)C[C@H](C)[C@@H](CN(C)Cc2ccc(Oc4ccccc4)cc2)O3)cc1 | inactive |

| Structure (SMILES) | cytotoxicity call |
| --- | --- |
| C[C@@H]1CN([C@@H](C)CO)C(=O)c2cc(NC(=O)Nc3ccccc3)ccc2O[C@@H](C)CCCCO[C@H]1CN(C)C(=O)Nc1cccc2ccccc12 | inactive |
| O=C(C[C@H]1CC[C@H]2[C@@H](COC[C@@H](O)CN2S(=O)(=O)c2ccc(Oc3ccccc3)cc2)O1)NCCN1CCCCC1 | inactive |
| NCC(=O)NCC(=O)O | inactive |
| Cc1noc(C)c1S(=O)(=O)Nc1ccc2c(c1)C(=O)N([C@H](C)CO)C[C@@H](C)[C@H](CN(C)S(=O)(=O)c1cn(C)cn1)O2 | inactive |
| COc1ccc(C[C@@H]2c3cc(OC)c(OC)cc3CC[N@+]2(C)CCC(=O)OCCCCCOC(=O)CC[N@@+]2(C)CCc3cc(OC)c(OC)cc3[C@H]2Cc2ccc(OC)c(OC)c2)cc1OC | active |
| O=C(CN1CCOCC1)NCC[C@@H]1CC[C@@H](NC(=O)c2ccccc2F)[C@H](CO)O1 | inactive |
| C[C@@H]1CCCCO[C@H](CN(C)Cc2ccc3c(c2)OCO3)[C@@H](C)CN([C@@H](C)CO)C(=O)c2cc(NC(=O)Nc3ccc(C(F)(F)F)cc3)ccc2O1 | active |
| O=C1CN(S(=O)(=O)Cc2ccccc2)C[C@H]2[C@H](c3ccc(C#Cc4cccc(F)c4)cc3)[C@@H](CO)N12 | inactive |
| C[C@@H]1CN([C@@H](C)CO)C(=O)Cc2cc(NC(=O)Cn3cnnn3)ccc2O[C@H]1CN(C)C(=O)Nc1ccc(F)cc1 | inactive |
| C[C@H](CO)N1C[C@H](C)[C@H](CN(C)CC2CC2)OCCCC[C@H](C)Oc2ccc(NS(=O)(=O)c3ccc(Cl)cc3)cc2C1=O | inactive |
| C[C@@H]1CN([C@@H](C)CO)C(=O)c2cc(NC(=O)Nc3ccc(C(F)(F)F)cc3)ccc2O[C@@H]1CN(C)C(=O)Nc1ccc2c(c1)OCO2 | active |
| CC(C)NC(=O)Nc1ccc2c(c1)C(=O)N([C@H](C)CO)C[C@H](C)[C@H](CN(C)S(=O)(=O)c1cn(C)cn1)OCCCC[C@H](C)O2 | inactive |
| O=C(C[C@@H]1C[C@@H]2c3cc(NS(=O)(=O)c4ccc(F)cc4)ccc3O[C@@H]2[C@@H](CO)O1)NC1CCCC1 | inactive |
| COc1ccc(CNC(=S)NCCO)cc1 | inactive |
| C[C@@H]1CN([C@@H](C)CO)C(=O)c2cccc(NC(=O)Nc3cccc4ccccc34)c2O[C@H]1CN(C)S(=O)(=O)c1ccccc1 | inactive |
| O=C(N[C@H]1CC[C@H](CC(=O)N2CCOCC2)O[C@H]1CO)c1ccc2c(c1)OCO2 | inactive |
| Cc1noc(C)c1NC(=O)Nc1ccc2c(c1)C(=O)N([C@H](C)CO)C[C@@H](C)[C@@H](CN(C)Cc1ccc(Cl)c(Cl)c1)OCCCC[C@H](C)O2 | active |
| C[C@@H]1CN([C@H](C)CO)C(=O)Cc2cc(NS(=O)(=O)c3cccs3)ccc2O[C@H]1CN(C)S(=O)(=O)c1cn(C)cn1 | inactive |
| C[C@H](CO)N1C[C@H](C)[C@@H](CN(C)Cc2ccc(C(F)(F)F)cc2)OCCCC[C@H](C)Oc2ccc(NS(=O)(=O)c3ccc(Cl)cc3)cc2C1=O | active |
| O=C(C[C@H]1C[C@H]2c3cc(NC(=O)C4CCOCC4)ccc3O[C@H]2[C@H](CO)O1)NCc1ccc2c(c1)OCO2 | inactive |
